Laboratory results reported in PubChem BioAssay (NCATS).
Several values for one entry are separate records, joined by “and”; a condition that tells them apart may be missing. Equal values may be shown once. Results filed as inconclusive are left out. Activity calls are given as the source filed them. Calls come from the whole dose curve; as a rule, active = well fitted curve in the direction sought with a large enough effect; inconclusive = small, poorly fitted or top-dose-only effect, or another doubt; inactive = no such curve, though single readings can be large; an effect the other way counts as inactive or inconclusive.

Assays:
[1] = molecular target: Cellular tumor antigen p53 (Homo sapiens) (UniProt P04637); experiment: Primary qHTS for small molecule compounds that upregulate eGFP-tagged delta133p53alpha (in N-terminal) cells. (AID 2060322); conditions: NCI-H358 eGFP-delta133p53alpha fluorescence, 24 h; activation: hits give high values; note: nearly all actives have a fitted effect of over 75% in size; note: potency is the fitted concentration of half-maximal effect;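 for activation: series mostly up to about 56 µM; 0% = DMSO vehicle and 100% = reference activator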
Method in brief: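 NCI-H358 cells pre-induced 24 h with 10 ng/ml doxycycline to express N-terminal eGFP-delta133p53alpha, then dosed 24 h at 37C without doxycycline; fixed, Hoechst-stained, GFP intensity by laser scanning cytometry, normalized to DMSO (0%) and 57.5 uM 5-azacytidine (100%).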

[2] = molecular target: Aldehyde dehydrogenase, mitochondrial (Homo sapiens) (UniProt P05091); experiment: qHTS for Inhibitors of the Aldehyde Dehydrogenase Family (ALDH2) Primary screen (AID 2061308);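 note: plate controls were vehicle for no effect and reference inhibitor for full effect; nearly all actives have a fitted effect of over 55% in size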
[3] = molecular target: Retinaldehyde dehydrogenase 3 (Homo sapiens) (UniProt P47895); experiment: qHTS for Inhibitors of the Aldehyde Dehydrogenase Family (ALDH1A3) Validation screen (AID 2061312); note: % is set by controls: 0 for no effect and ±100 for the full control effect; nearly all actives have a fitted effect of over 45% in size
[4] = molecular target: Retinaldehyde dehydrogenase 3 (Homo sapiens) (UniProt P47895); experiment: qHTS for Inhibitors of the Aldehyde Dehydrogenase Family (ALDH1A3) Primary screen (AID 2061315);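 note: plate controls were DMSO vehicle for no effect and reference inhibitor for full effect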
[5] = BET inhibitor-based combinations targeting novel dependencies in MECOM-rearranged (r) AML: SET-2 cell line (AID 2202231); conditions: SET-2 AML cells viability, CellTiter-Glo luminescence, 48 h; viability: hits give low values, concentration not given here; note: nearly all actives have a fitted effect of over 35% in size; note: potency is the fitted concentration of half-maximal effect;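 for viability: plate controls were DMSO treated cells for no effect and wells without cells for full effect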
Method in brief: (§1)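 500 cells/well; 11-pt dose curve; 48 h, standard incubator; CellTiter-Glo luminescence after 15 min RT; DMSO/empty-well normalization; AUC plus Z-AUC (mean-centered within each line).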

[6] = BET inhibitor-based combinations targeting novel dependencies in MECOM-rearranged (r) AML: OCI-AML3 cell line (AID 2202232); conditions: Potency: OCI-AML3 viability; note: nearly all actives have a fitted effect of over 35% in size; note: potency is the fitted concentration of half-maximal effect
Method in brief: as §1

[7] = BET inhibitor-based combinations targeting novel dependencies in MECOM-rearranged (r) AML: MV-4-11 cell line (AID 2202233); note: nearly all actives have a fitted effect of over 45% in size; note: potency is the fitted concentration of half-maximal effect
Method in brief: (§2)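 Cells were plated at 500 per well and exposed to each drug across an 11-point dose range for 48 hr at standard incubator conditions. Viability was read by CellTiter-Glo luminescence, and activity was expressed as AUC and per-cell-line Z-transformed AUC.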

[8] = BET inhibitor-based combinations targeting novel dependencies in MECOM-rearranged (r) AML: HNT-34 cell line (AID 2202234); note: nearly all actives have a fitted effect of over 35% in size; note: potency is the fitted concentration of half-maximal effect
Method in brief: as §2

[9] = BET inhibitor-based combinations targeting novel dependencies in MECOM-rearranged (r) AML: UCSD-AML1 cell line (AID 2202235); note: nearly all actives have a fitted effect of over 40% in size; note: potency is the fitted concentration of half-maximal effect
Method in brief: as §2

[10] = BET inhibitor-based combinations targeting novel dependencies in MECOM-rearranged (r) AML: AML-191 cell line (AID 2202236; note: nearly all actives have a fitted effect of over 35% in size; note: potency is the fitted concentration of half-maximal effect)
Method in brief: as §1

[11] = BET inhibitor-based combinations targeting novel dependencies in MECOM-rearranged (r) AML: AML-194 cell line (AID 2202237; note: potency is the fitted concentration of half-maximal effect; nearly all actives have a fitted effect of over 40% in size)
Method in brief: as §1

Sequence of Cellular tumor antigen p53 (Homo sapiens) (P04637 whole entry, looked up): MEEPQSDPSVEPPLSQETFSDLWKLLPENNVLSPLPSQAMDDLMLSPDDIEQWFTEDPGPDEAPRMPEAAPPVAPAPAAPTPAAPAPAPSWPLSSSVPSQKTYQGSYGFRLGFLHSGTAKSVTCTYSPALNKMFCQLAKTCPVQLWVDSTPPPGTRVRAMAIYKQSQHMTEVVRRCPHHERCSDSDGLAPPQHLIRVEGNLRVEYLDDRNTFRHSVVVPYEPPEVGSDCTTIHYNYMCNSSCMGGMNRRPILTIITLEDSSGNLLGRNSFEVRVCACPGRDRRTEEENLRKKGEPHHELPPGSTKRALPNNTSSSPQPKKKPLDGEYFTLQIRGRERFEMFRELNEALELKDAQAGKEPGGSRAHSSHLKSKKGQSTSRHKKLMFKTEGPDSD

O=C(/C=C/c1c(C(=O)O)[nH]c2cc(Cl)cc(Cl)c12)Nc1ccccc1
inactive: activation [1] -11.9% | Potency [2] | Potency [3] | Potency [4]

CN(C)CCCOc1nn(Cc2ccccc2)c2ccccc12
inactive: activation [1] 8.47% and -14.3% | Potency [2] | Potency [3] | Potency [4]

Cc1nc(Nc2n[nH]c3c2CN(C(=O)N[C@H](CN(C)C)c2ccccc2)C3(C)C)c2sccc2n1
inactive: Potency [2] | Potency [3] | Potency [4]
active: Potency [1] 10700 nM | Potency [5] 1480 nM | Potency [6] 468 nM | Potency [7] 23.5 nM | Potency [8] 1180 nM | Potency [9] 148 nM | Potency [10] 1180 nM | Potency [11] 1660 nM

COc1cccc2c(NCc3ccccc3)nc(-n3c(N)nc4ccccc43)nc12
active: Potency [5] 7420 nM | Potency [6] 3320 nM | Potency [7] 7420 nM | Potency [8] 3720 nM | Potency [9] 4170 nM | Potency [10] 2950 nM | Potency [11] 2630 nM
inactive: activation [1] -21.2% | Potency [2] | Potency [3] | Potency [4]

COc1cc2c(cc1-c1c(C)noc1C)ncc1[nH]c(=O)n([C@H](C)c3ccccn3)c12
inactive: activation [1] 5.5% and 9.55% and -13.4% | Potency [2] | Potency [3] | Potency [4]
active: Potency [5] 1320 nM | Potency [6] 468 nM | Potency [7] 417 nM

O=C(O)c1ccc(S(=O)(=O)N(Cc2ccc(OC(F)(F)F)cc2)c2ncc(C(F)(F)F)cc2Cl)cc1
inactive: activation [1] -2.86% | Potency [2] | Potency [3] | Potency [4]

CC1=C(C(=O)Nc2cc(Cl)ccc2Cl)C(c2ccco2)C2=C(CCCC2=O)N1 (centres undefined)
inactive: activation [1] 17.7% | Potency [2] | Potency [3] | Potency [4]

COc1ccc(-n2c(SCCCN3C(=O)c4cccc5cccc(c45)C3=O)nnc2-c2ccncc2)cc1
inactive: activation [1] -13.4% | Potency [2] | Potency [3] | Potency [4] | viability [5] 102% | Potency [6] | Potency [7] | Potency [8] | Potency [9] | Potency [10]

FC(F)(F)c1ccccc1-c1cc(C(F)(F)F)c2nc(C3=NOC4(CCCCC4)C3)[nH]c2c1
inactive: activation [1] 15.3% | Potency [2] | Potency [3] | Potency [4]

CN[C@@H]1[C@@H](O)[C@@H](O[C@@H]2[C@@H](O)[C@H](O[C@H]3O[C@H](CN)[C@@H](O)[C@H](O)[C@H]3O)[C@@H](N)C[C@H]2NC(=O)[C@@H](O)CN)OC[C@]1(C)O
inactive: activation [1] -2.86% | Potency [2] | Potency [3] | Potency [4]

O=c1cc(OCc2ccc(F)cc2)ccn1-c1ccc(OCCN2CCCC2)cc1
inactive: activation [1] -0.955% | Potency [2] | Potency [3] | Potency [4]

OC1(CN2CCC(COc3noc4cccc(O[C@@H]5CCOC5)c34)CC2)CCOCC1
inactive: activation [1] 3.82% | Potency [2] | Potency [3] | Potency [4]

CNc1ccc([N+](=O)[O-])c(Nc2ccc3[nH]ncc3c2)n1
inactive: Potency [2] | Potency [3] | Potency [4]
active: Potency [1] 10700 nM

COc1ccc(C2Sc3ccccc3N(CCN(C)C)C(=O)C2OC(C)=O)cc1 (centres undefined)
inactive: activation [1] -11.5% | Potency [2] | Potency [3] | Potency [4]
